Laboratory results taken from PubChem BioAssay (NCATS).
Inconclusive results are not listed. Activity calls are given as the source filed them. The call rests on the fitted dose curve; in most records, active means well fitted inhibition curve with a large enough effect; inconclusive means small, poorly fitted or top-dose-only effect; inactive means flat fitted curve, though single readings scatter.

Assays:
[1] = system: P93_24; assay: qHTS profiling for inhibitors of Plasmodium falciparum proliferation (AID 504749);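 further: 0% = DMSO vehicle and full inhibition = artemisinin control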; conditions: P. falciparum in erythrocytes, SYBR Green DNA, 72 h; series mostly up to 28.7 µM
Outline: (§1)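 SYBR Green fluorescence (ex 485 nm, em 535 nm) reports parasite DNA after 72 h compound exposure of infected red cells at 0.3% parasitemia, 2.5% hematocrit; signal normalized to 0.29 uM artemisinin and vehicle wells.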

[2] = system: P94_40; assay: as above; conditions: P. falciparum in erythrocytes, SYBR Green DNA, 72 h; series mostly up to 28.7 µM
Outline: as §1

[3] = system: PAD; assay: as above; conditions: P. falciparum in erythrocytes, SYBR Green DNA, 72 h; series mostly up to 28.7 µM
Outline: as §1

[4] = system: PC15; assay: as above; conditions: P. falciparum in erythrocytes, SYBR Green DNA, 72 h; series mostly up to 28.7 µM
Outline: as §1

[5] = system: PC26; assay: as above; conditions: P. falciparum in erythrocytes, SYBR Green DNA, 72 h; series mostly up to 28.7 µM
Outline: as §1

[6] = system: PC49; assay: as above; conditions: P. falciparum in erythrocytes, SYBR Green DNA, 72 h; series mostly up to 28.7 µM
Outline: as §1

[7] = system: SC27B; assay: as above; conditions: P. falciparum in erythrocytes, SYBR Green DNA, 72 h; series mostly up to 28.7 µM
Outline: as §1

[8] = system: TAB109; assay: as above; conditions: P. falciparum in erythrocytes, SYBR Green DNA, 72 h; series mostly up to 28.7 µM
Outline: as §1

[9] = system: TAB113; assay: as above; conditions: P. falciparum in erythrocytes, SYBR Green DNA, 72 h; series mostly up to 28.7 µM
Outline: as §1

[10] = system: TAB165; assay: as above; conditions: P. falciparum in erythrocytes, SYBR Green DNA, 72 h; series mostly up to 28.7 µM
Outline: as §1

[11] = system: W2; assay: as above; conditions: P. falciparum in erythrocytes, SYBR Green DNA, 72 h; series mostly up to 28.7 µM
Outline: as §1

[12] = system: CRL-7250; assay: Cytotoxic Profiling of Annotated Libraries Using Quantitative High-Throughput Screening (AID 1296008); conditions: Five cell lines viability, CellTiter-Glo ATP luminescence, 48-72 h; stronger effect = lower value; on max response: on the % scale 0 is the no-effect control and ±100 the full control effect
Outline: (§2)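 Cells exposed to compounds for 48 or 72 hr at 37 degrees Celsius. Viability read as ATP-coupled luminescence with CellTiter-Glo after 10 min at room temperature.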

[13] = system: HEK293; assay: as above; conditions: Five cell lines viability, CellTiter-Glo ATP luminescence, 48-72 h; stronger effect = lower value
Outline: as §2

[14] = system: HaCat; assay: as above; conditions: Five cell lines viability, CellTiter-Glo ATP luminescence, 48-72 h; stronger effect = lower value
Outline: as §2

[15] = system: KB-3-1; assay: as above; conditions: Five cell lines viability, CellTiter-Glo ATP luminescence, 48-72 h, stronger effect = lower value
Outline: as §2

[16] = system: NIH3T3; assay: as above; conditions: Five cell lines viability, CellTiter-Glo ATP luminescence, 48-72 h; stronger effect = lower value
Outline: as §2

[17] = system: HACAT; assay: qHTS assay to identify novel small-molecules to repurpose for Merkel cell carcinoma treatment (AID 1296009); conditions: MCC and control cell lines, CellTiter-Glo viability, 72 h; at 44.8 µM (top of the series) unless noted
Outline: (§3)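 CellTiter-Glo luminescence after 72 hr compound exposure at 37 degree celsius gave cell viability. Libraries NPC and MIPE were run as 8- and 11-point dose responses; RLUs normalized to DMSO (negative) and no-cell (cytotoxicity) controls.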

[18] = system: MCC-13; assay: as above; conditions: MCC and control cell lines, CellTiter-Glo viability, 72 h; series mostly up to 46 µM
Outline: as §3

[19] = system: MCC-26; assay: as above; conditions: MCC and control cell lines, CellTiter-Glo viability, 72 h; series mostly up to 46 µM
Outline: as §3
Further: nearly all actives have a fitted effect of over 60% in size.

Cc1c(NC(=O)c2cccnc2)c(=O)n(-c2ccccc2)n1C
inactive: Potency [1] | Potency [2] | Potency [3] | Potency [4] | Potency [5] | Potency [6] | Potency [7] | Potency [8] | Potency [9] | Potency [10] | Potency [11] | max response [12] -9.05% | max response [13] 0.504% | outcome [14] | max response [15] -0.639% | outcome [16] | outcome [17] | outcome [18] | outcome [19]

CC(C)c1cc2c(cc1S(=O)(=O)O)[C@@]1(C)CCC[C@@](C)(C(=O)O)[C@@H]1CC2
inactive: Potency [1] | Potency [2] | Potency [3] | Potency [4] | Potency [5] | Potency [6] | Potency [7] | Potency [8] | Potency [9] | Potency [10] | max response [12] -2.14% | max response [13] 0.927% | outcome [14] | max response [15] -7.82% | outcome [16] | outcome [17] | outcome [18] | outcome [19]

O=c1[nH]cnc2nc[nH]c12
inactive: Potency [1] | Potency [2] | Potency [3] | Potency [4] | Potency [5] | Potency [6] | Potency [7] | Potency [8] | Potency [9] | Potency [10] | Potency [11] | max response [12] -2.48% | max response [13] -1.3% | outcome [14] | max response [15] -17.5% | max response [16] -0.611% | outcome [17] | outcome [18] | outcome [19]

COC(=O)c1ccc(O)cc1
inactive: Potency [1] | Potency [2] | Potency [3] | Potency [4] | Potency [5] | Potency [6] | Potency [7] | Potency [8] | Potency [9] | Potency [10] | Potency [11] | max response [12] 1% | max response [13] 3.26% | outcome [14] | max response [15] 0.911% | outcome [16] | outcome [17] | outcome [18] | outcome [19]

O=C(O)Cn1c(C(=O)Nc2nc(-c3ccccc3Cl)cs2)cc2ccccc21
inactive: Potency [1] | Potency [2] | Potency [3] | Potency [4] | Potency [5] | Potency [6] | Potency [7] | Potency [8] | Potency [9] | Potency [10] | Potency [11] | outcome [12] | max response [13] -5.16% | outcome [14] | max response [15] -7.98% | outcome [16] | outcome [17] | outcome [18] | outcome [19]

COc1ccc(Cc2cnc(N)nc2N)cc1OC
inactive: Potency [1] | Potency [2] | Potency [3] | Potency [4] | Potency [5] | Potency [6] | Potency [7] | Potency [8] | Potency [9] | Potency [10] | Potency [11] | max response [12] -8.49% | max response [13] 2.64% | outcome [14] | max response [15] -1.92% | max response [16] -0.487% | outcome [17] | outcome [18] | outcome [19]

CCN(CC)CC1CCCCN1CC(=O)N1c2ccccc2C(=O)Nc2cccnc21 (stereo unspecified)
inactive: Potency [1] | Potency [2] | Potency [3] | Potency [4] | Potency [5] | Potency [6] | Potency [7] | Potency [8] | Potency [9] | Potency [10] | Potency [11] | max response [12] -4.06% | max response [13] 4.03% | outcome [14] | max response [15] 6.89% | max response [16] 4.32% | outcome [17] | outcome [18] | outcome [19]

Cc1ccc(S(=O)(=O)NC(=O)NC2CCCCC2)cc1
inactive: Potency [1] | Potency [2] | Potency [3] | Potency [4] | Potency [5] | Potency [6] | Potency [7] | Potency [8] | Potency [9] | Potency [10] | Potency [11] | outcome [12] | max response [13] 2.4% | outcome [14] | max response [15] 3.8% | max response [16] 0.0689% | outcome [17] | outcome [18] | outcome [19]

CC1CCc2cc(F)cc3c(=O)c(C(=O)O)cn1c23 (stereo unspecified)
inactive: Potency [1] | Potency [2] | Potency [3] | Potency [4] | Potency [5] | Potency [6] | Potency [7] | Potency [8] | Potency [9] | Potency [10] | Potency [11] | outcome [12] | max response [13] -3.78% | outcome [14] | max response [15] -6.7% | max response [16] -1.98% | outcome [17] | outcome [18] | outcome [19]

COc1ccc(C(=O)N2CCN(CC(=O)N3CCOCC3)CC2)cc1
inactive: Potency [1] | Potency [2] | Potency [3] | Potency [4] | Potency [5] | Potency [6] | Potency [7] | Potency [8] | Potency [9] | Potency [10] | Potency [11] | max response [12] 3.53% | max response [13] 4.6% | outcome [14] | max response [15] 5.06% | outcome [16] | outcome [17] | outcome [18] | outcome [19]

CCCCCCCC(=O)OCC(COC(=O)CCCCCCC)OC(=O)CCCCCCC
inactive: Potency [1] | Potency [2] | Potency [3] | Potency [4] | Potency [5] | Potency [6] | Potency [7] | Potency [8] | Potency [9] | Potency [10] | max response [12] -3.96% | max response [13] 1.52% | outcome [14] | max response [15] -1.81% | max response [16] 4.46% | outcome [17] | outcome [18] | outcome [19]

Cc1c(Cn2ccnc2)c2ccccc2n1CCC(=O)O
inactive: Potency [1] | Potency [2] | Potency [3] | Potency [4] | Potency [5] | Potency [6] | Potency [7] | Potency [8] | Potency [9] | Potency [10] | Potency [11] | max response [12] 0.62% | max response [13] 1.95% | outcome [14] | max response [15] -18.7% | max response [16] 3.45% | outcome [17] | outcome [18] | outcome [19]
